Compound activity from PubChem BioAssay.
Compounds with a hit are over-represented: about 5.4% of the library has one in this group of screens.
HSF-1 act: increases HSF-1 driven luciferase reporter signal; NIH3T3-HGL HSF-1 luciferase reporter, MG132, 8 h; 100% = twice DMSO control signal; activation, % at 9 µM; 300,000 compounds, 1.7% hits;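 active means mean replicate activation of at least 50% with a set share of replicates each reaching 50%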
DAX1 inh: NR0B1 (DAX1) inhibition | P51843 | HEK293 Gal4-DAX1 luciferase reporter, luminescence | inhibition, % at 6.75 µM | 340,000 compounds, 0.99% hits;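 active means inhibition above the mean over all tested compounds plus 3 SD, cut at about 4.2% in these data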;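 further: inhibition shows as a rise in luminescence from relieved DAX1 repression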
HSF1 inh: HSF1 inhibition; 300,000 compounds, 0.77% hits; AID 2098; NIH3T3-HGL HSE-luciferase, MG132-induced, luminescence 8 h; hits give low values; activity change, negative = inhibition, % at 7.5 µM (by protocol);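 active means more than half of replicate wells show activity change below -50%, luminescence cut by over half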;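 further: luciferase reports HSF-1 transcriptional activity via heat shock element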
FXN GAA850 act: activators of GAA850 frataxin (FXN) promoter; HEK293 lucGAA850 FXN promoter luciferase reporter, 24 h; percent of 10 µM SAHA response; activation, % at 6 µM; 360,000 compounds, 0.56% hits; AID 540364;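 active means activation above the average of all compounds screened plus 3 SD, cutoff fixed separately per campaign, cut at about 7.5% in these data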
AHR act: human AHR activation; activation, % at 5 µM; P35869; AHR-responsive luciferase reporter cells, luminescence; 320,000 compounds, 2.5% hits; in the data active means activation above about 47%
Target sequence (P35869 whole entry, looked up): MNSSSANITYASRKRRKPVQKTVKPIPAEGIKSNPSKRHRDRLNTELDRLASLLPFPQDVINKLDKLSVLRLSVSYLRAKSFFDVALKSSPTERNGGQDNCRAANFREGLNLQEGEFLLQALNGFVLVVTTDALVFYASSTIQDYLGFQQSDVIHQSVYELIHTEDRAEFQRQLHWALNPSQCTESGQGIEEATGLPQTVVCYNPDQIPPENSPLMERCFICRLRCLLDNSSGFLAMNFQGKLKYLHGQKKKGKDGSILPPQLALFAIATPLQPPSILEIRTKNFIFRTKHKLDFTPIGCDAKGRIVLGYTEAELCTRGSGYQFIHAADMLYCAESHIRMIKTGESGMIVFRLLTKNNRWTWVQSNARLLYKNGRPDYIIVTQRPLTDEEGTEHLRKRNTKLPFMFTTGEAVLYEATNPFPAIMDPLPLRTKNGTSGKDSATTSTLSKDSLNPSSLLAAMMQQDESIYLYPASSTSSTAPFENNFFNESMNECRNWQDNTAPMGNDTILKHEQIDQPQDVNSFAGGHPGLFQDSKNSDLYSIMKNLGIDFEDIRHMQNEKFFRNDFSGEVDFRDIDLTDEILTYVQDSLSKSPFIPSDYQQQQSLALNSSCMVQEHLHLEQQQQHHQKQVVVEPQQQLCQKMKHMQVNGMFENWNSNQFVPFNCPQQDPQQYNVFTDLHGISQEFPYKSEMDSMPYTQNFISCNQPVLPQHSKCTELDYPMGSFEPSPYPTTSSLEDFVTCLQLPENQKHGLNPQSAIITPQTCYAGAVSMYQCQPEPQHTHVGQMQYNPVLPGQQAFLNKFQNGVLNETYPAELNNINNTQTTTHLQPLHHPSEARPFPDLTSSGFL
GAA30 counter: counter-screen for GAA850 frataxin promoter activators: GAA30 promoter activation. AID 588350. 1,900 compounds, 66% hits. HEK293 lucGAA30 FXN promoter luciferase, 24 h; DMSO = 0%, 5 µM ipriflavone = 100%. shares compounds with FXN GAA850 act. activation, % at 6 µM;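 active means mean activation above the mean of solvent-only control wells plus 3 SD, cut at about 22% in these data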;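 further: counterscreen of GAA850 promoter hits where activity marks nonselective or luminescence artifacts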
GAA850 confirm: GAA850 FXN promoter activation confirmation. shares compounds with FXN GAA850 act. HEK293 lucGAA850 FXN promoter luciferase reporter, 24 h; 100% = activation by SAHA. activation, % at 6 µM. 1,900 compounds, 86% hits. AID 588351;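 active means mean activation above a set limit taken from the primary screen, cut at about 8% in these data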
A number is an active result; i = inactive; ? = inconclusive; nt = not tested or not shown.

SMILES	HSF-1 act	DAX1 inh	HSF1 inh	FXN GAA850 act	AHR act	GAA30 counter	GAA850 confirm
Cn1c2ccccc2c(=O)c2ccc(NCc3ccc4c(c3)OCO4)cc21	nt	i	nt	11.2	nt	71.4	26.9
COc1ccc([N+](=O)[O-])cc1Nc1c2ccccc2nc2ccccc12	i	i	i	9.3	i	i	21.1
COc1ccc(NS(=O)(=O)c2cc(NC(=O)CNC(=O)c3cccc(OC)c3)ccc2C)cc1	i	i	i	7.9	i	32.5	17.6
CCSc1nc2c(c(=O)[nH]c(=O)n2C)n1Cc1ccc(Cl)cc1	nt	i	nt	7.6	i	22.9	17.7
Cc1ccc(CCN2C(=O)CCC2(C)C(=O)NC2CCCC2)cc1 (stereo unspecified)	nt	i	nt	15.4	i	i	i
CC(=O)Nc1sc(NC(=O)c2ccccc2)nc1-c1cccs1	i	i	i	i	i	nt	nt
COc1cc(Br)c(C2C(C#N)=C(N)Oc3n[nH]c(-c4cccnc4)c32)cc1OC (stereo unspecified)	i	i	i	i	i	nt	nt
O=C1C(Cl)=C(NCCCO)C(=O)c2ccccc21	i	i	i	i	i	nt	nt
CC[C@@]12C(=O)N(c3cccc(F)c3)C(=O)N1[C@H](c1ccc(Cl)cc1)[C@@H]1C(=O)N(C3CCCCC3)C(=O)[C@@H]12	i	i	i	9.0	i	23	15
CCC(=O)NCc1csc(-c2cccs2)n1	nt	i	nt	i	i	nt	nt
Cc1c(C(=O)NCc2ccco2)sc2nc(-c3ccccc3)cn12	i	i	i	17.8	i	55.8	29.1
Cn1c(-c2ccc([N+](=O)[O-])cc2)nc2ccccc21	i	i	i	i	i	nt	nt
N/C(=N\OC(=O)c1cccs1)c1ccccc1	i	i	i	7.7	i	99	28
Cc1ccccc1NC(=S)NC1(C)CCS(=O)(=O)C1 (stereo unspecified)	i	i	i	i	i	nt	nt
CCOc1ccccc1/C=C/C(=O)N1CCN(C(=O)c2ccco2)CC1	nt	i	nt	i	i	nt	nt
O=C(CSC1=NCCN1)Nc1cccc(C(F)(F)F)c1	67	i	i	9.6	i	25	21
COc1cc(C2C3=C(CC(C)(C)CC3=O)Nc3ccccc3N2C(C)=O)cc(OC)c1OC (stereo unspecified)	i	i	i	i	i	nt	nt
Oc1ccc(/C=N\Nc2nncc(-c3ccccc3)n2)cc1	i	i	i	8.7	i	40.0	18.5
Cc1ccc(N2C(=O)N3[C@H](c4ccc(Cl)cc4)[C@@H]4C(=O)N(C5CCCCC5)C(=O)[C@@H]4[C@]3(Cc3ccccc3)C2=O)cc1	i	i	i	12	i	43	17
Clc1ccc(/C=N/Nc2ncnc3nc[nH]c23)cc1	i	4.9	i	9.8	66	110	50
COc1cc2ccccc2cc1C(=O)Nc1cc(C)ccn1	i	i	i	8.4	56	123	39
CCOC(=O)c1cnn2c(C)cc(-c3ccc(F)cc3)nc12	?	i	i	8.3	i	112.3	36.6
CCOC(=O)Cn1cc(C#N)c2cccc(CC)c21	i	i	i	i	i	nt	nt
O=C1[C@H]2[C@@H](c3ccc(F)cc3)N3C(=O)N(c4cccc(F)c4)C(=O)[C@@]3(Cc3ccc(Cl)cc3)[C@H]2C(=O)N1C1CCCCC1	i	i	i	12	i	i	11
N#C/C(=N\Nc1ccc(Cl)cc1)C(=N)N1CCCCCC1	i	10	i	12	i	130	49
Cc1csc(SCC(=O)Nc2cccc(S(=O)(=O)N3CCCC3)c2)n1	i	i	i	i	i	nt	nt
O=[N+]([O-])c1ccccc1Nc1c2ccccc2nc2ccccc12	i	i	i	9.6	i	32.1	16.3
Cc1ccc(C(=O)Nc2ccc(C(=O)N/N=C/c3c[nH]c4ccccc34)cc2)cc1	i	i	i	i	i	nt	nt
C=CCOc1ccc(Cl)cc1-c1noc(-c2csc([C@H]3C[C@H](O)[C@@H](CO)O3)n2)n1	nt	nt	nt	i	nt	nt	nt
